Source: PubChem (National Center for Advancing Translational Sciences (NCATS))
TSHR ag = qHTS Assay for Agonists of the Thyroid Stimulating Hormone Receptor. Thyrotropin receptor (Homo sapiens), P16473. HEK293-CNG-TSHR cells (CNG channel as cAMP sensor), membrane potential dye, cAMP. Potency, µM (titrated, usually from 57.1 µM), for inactives: top-dose activation, actives largely listed as activators. 0.48% of 73,000 active; active means well fitted activation curve with a large enough effect in the main read-out, with a control signal flat, not every such curve was filed as active; inconclusive means small, poorly fitted or top-dose-only effect, or a change in a side signal; inactive means no such curve, though single readings can be large or run the other way; % of control where 0% means no effect;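 further: the control signal comes from parental cells without the receptor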
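HEK 293 cells stably expressing TSHR and a cAMP-gated CNG channel; parental CNG-only cells as counterscreen. Cells preloaded 60 min with membrane potential dye plus 100 uM RO 20-1724, then compound 30 min; fluorescence read at 590 nm.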
Caspase-1 inhib = qHTS Assay for Allosteric/Competitive Inhibitors of Caspase-1 | Potency, µM (series often up to 57.5 µM), without a hit: top-dose activity change, negative = inhibition, hits mostly inhibitors | 0.03% of 75,000 active | AID 900, 2007 | Caspase-1 enzyme, Ac-WEHD-AFC fluorogenic rate;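 further: plate controls were vehicle for no effect and no substrate for full effect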
HEK293 cAMP ctrl = qHTS Assay for Agonists of the Thyroid Stimulating Hormone Receptor: Activators of Intracellular cAMP Concentrations in Parental HEK 293 | parental HEK293 CNG cAMP sensor, membrane potential fluorescence | Potency, µM (titrated, usually from 57.1 µM), inactives show at the highest dose activation, hits mostly activators | 2.5% of 73,000 active; further: % of control where 0% means no effect; nearly all actives have a fitted effect of over 55% in size
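Parental HEK 293 cells stably expressing a cAMP-gated CNG channel were loaded with membrane potential dye containing 100 uM RO 20-1724 for 60 min. Compound added for 30 min; depolarization read as fluorescence intensity at 590 nm.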
Casp7 inh = qHTS Assay for Allosteric/Competitive Inhibitors of Caspase-7; recombinant caspase-7, Ac-DEVD-AFC fluorescence rate; Potency, µM (highest dose often 57.5 µM), without a hit: top-dose activity change, negative = inhibition, most hits filed as inhibitors; 0.02% of 75,000 active; AID 889, 2007; active means well fitted inhibition curve with a large enough effect in the main read-out, with a control signal flat, not every such curve was filed as active; inconclusive means small, poorly fitted or top-dose-only effect, or a change in a side signal; further: % of control where 0% means no effect
ERK AVP inh = qHTS Assay for Inhibitors of the ERK Signaling Pathway using a Homogeneous Screening Assay; HEK293-V1b, vasopressin-stimulated pERK AlphaScreen; Potency, µM (series often up to 57.5 µM), for inactives: at the highest dose activity, negative = inhibition, hits mostly inhibitors; 0.99% of 72,000 active; AID 995, 2007; further: on the % scale 0 is the no-effect control and ±100 the full control effect; nearly all actives have a fitted effect of over 55% in size
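V1b-HEK293 cells; cpd 30 min 37C; 25 nM vasopressin 5 min; lyse 10 min; AlphaScreen beads 5 hr RT. Normalized to DMSO basal and 25 nM vasopressin; AC50 by Hill fit.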
ALOX15 inhib = qHTS Assay for Inhibitors of 15-hLO (15-human lipoxygenase); AID 887, 2007; Potency, µM (titrated, usually from 57.1 µM), inactives show top-dose activity change, negative = inhibition, hits mostly inhibitors; 1.4% of 74,000 active; purified 15hLO-1, xylenol orange hydroperoxide absorbance; further: on the % scale 0 is the no-effect control and ±100 the full control effect; nearly all actives have a fitted effect of over 55% in size
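Inhibition is scored from a chromogenic endpoint. After 15 min enzyme-compound contact, arachidonic acid (50 uM final) reacts 6 min with 40 nM 15hLO-1 at room temperature, then Fe-XO reagent is added for 30 min and absorbance ratio recorded.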
The depositor's hits bear a star; ? = inconclusive; / = not tested or not shown; [ ] = another dose, or the depositor's remark. Rows were chosen to be rich in hits. Some 4.8% of all compounds tested hit in one or more screens of this group. Unless noted, the call rests on the fitted dose curve; in most records, active means well fitted curve in the direction sought with a large enough effect; inconclusive means small, poorly fitted or top-dose-only effect, or another doubt; inactive means no such curve, though single readings can be large; an effect the other way counts as inactive or inconclusive. Potency means the concentration at half of the fitted maximal effect.

SMILES	TSHR ag	Caspase-1 inhib	HEK293 cAMP ctrl	Casp7 inh	ERK AVP inh	ALOX15 inhib
Cc1ccc(NC(=O)c2ccco2)c(NC(=O)CN2C(=O)c3ccccc3C2=O)c1	5.8%	0.6%	1.8%	-0.3%	-11.3%	1.8%
CCN1c2ccccc2NC2C1C(C(C)=O)C(=O)N2c1ccc(Cl)cc1 (stereo not given)	4.8%	-7.3%	13.7%	-5.7%	?	-24.3%
COc1cc2c(cc1OC)-c1cc3nc4ccccc4nc3n1C(C)(C)C2	2.0%	/	-1.0%	?	31.0%	12.6µM*
Nc1nc2sc3c(c2c(=O)s1)CCCC3	2.3%	-1.1%	-8.4%	-6.8%	-2.4%	0.794µM*
COc1ccc(C(=O)Cn2c(N3CCOCC3)nc3c2c(=O)n(C)c(=O)n3C)cc1	0.8%	1.0%	-6.5%	-0.5%	5.7%	3.5%
CC12CC[C@@H]3c4ccc(OS(=O)(=O)O)cc4CC[C@H]3C1CCC2=O (stereo not given in full)	-1.6%[25.6 µM]	-2.4%[25.7 µM]	-3.7%[25.6 µM]	1.0%[25.7 µM]	12.2%[25.7 µM]	4.4%[25.6 µM]
O=C(O)c1c(Sc2ccccc2)c2cc(Cl)ccc2n1Cc1ccc(Cl)cc1	?	-18.4%	?	-27.3%	-10.0%	25.1µM*
O[C@@H]1CC[C@H]2Cc3ccccc3N=C21	-3.3%	/	1.8%	/	/	/
CCOC(=O)c1c(C)[nH]c(C)c1C(=O)COc1ccc(NC(=O)c2ccco2)cc1	-1.6%	1.9%	0.6%	-3.1%	25.1µM*	-15.7%
COc1ccc2[nH]cc(CCNc3ncncc3-c3ccc4c(c3)OCO4)c2c1	?	?	?	?	?	-2.2%
CCOC(=O)c1c(C)oc2ccc(O)c(CN3CCCCC3)c12	?	0.9%	15.8µM*	-0.6%	-23.9%	1.4%
COc1ccccc1CNc1ncncc1-c1ccccc1OC	?	-0.6%	10µM*	-2.2%	-11.3%	17.7%
C/C=C/Cn1c(SCc2ccc(Cl)cc2)nc2c1c(=O)[nH]c(=O)n2C	?	0.4%	25.1µM*	0.7%	10.6%	?
Cc1cc(O)c(-c2n[nH]c3c2C(c2cccc(O)c2)N(Cc2cccnc2)C3=O)cc1Cl (stereo not given)	27.0%	-2.1%	-2.4%	31.6µM*	-11.9%	-20.5%
C=CCn1c(SCC(O)Cn2c3ccccc3c3ccccc32)nnc1-c1ccco1 (stereo not given)	?	-7.1%	25.1µM*	-8.1%	-1.9%	-15.0%
O=C(Nc1cccc(S(=O)(=O)C(F)F)c1)c1ccc(Cl)c(S(=O)(=O)N2CCOCC2)c1	/	-1.6%	17.6%	-2.7%	12.6µM*	-26.1%
CCOC(=O)c1cc(C)[nH]c(=S)c1C#N	4.1%[11.4 µM]	-1.6%	8.7%	-3.0%	-14.3%	3.98µM*
O=c1c(C(c2nnnn2C2CCCCC2)N2CCCCC2)coc2ccc(Cl)cc12 (stereo not given)	12.8%	0.7%	9.0%	7.9%	4.2%	-8.3%
O=C(Nc1ccc(N2CCN(C(=O)c3ccco3)CC2)c(Cl)c1)c1c(F)c(F)c(F)c(F)c1F	24.2%	-3.3%	4.2%	-1.6%	-21.4%	-0.5%
CCCC(c1nnnn1C1CCCC1)N1CCN(c2ccccc2F)CC1 (stereo not given)	?	-2.7%	5.01µM*	-3.2%	16.8%	0.7%
Cc1ccc(C(C(=O)NCc2ccco2)N(CCc2ccccc2)C(=O)Cn2nnc3ccccc32)o1 (stereo not given)	?	-4.0%	12.6µM*	-0.7%	-2.3%	-6.7%
CCc1cc(-c2[nH]ncc2-c2ccc3c(c2)OCO3)c(O)cc1O	?	-5.0%	25.1µM*	-2.3%	?	25.1µM*
O=C(O)C1(O)C[C@H](O)C(O)[C@@H](O)C1 (stereo not given in full)	/	0.2%	/	0.2%	15.9%	9.3%[25.6 µM]
COc1ccc(NC(=O)C2CCN(c3nc(C)nc4c3CCC4)CC2)cc1	?	0.0%	31.6µM*	-3.5%	7.7%	4.2%
CSc1nnc(-c2ccco2)c(-c2ccco2)n1	-0.4%	-11.5%	-4.9%	-9.3%	-11.3%	2µM*
SMILES	TSHR ag	Caspase-1 inhib	HEK293 cAMP ctrl	Casp7 inh	ERK AVP inh	ALOX15 inhib
C=CCCC/C=C(/C)C(OCc1ccc(OC)cc1)C(CC/C=C(\C)C(N)=O)OC (stereo not given)	6.6%[11.4 µM]	-0.5%[11.5 µM]	6.9%[11.4 µM]	0.4%[11.5 µM]	13.7%[11.5 µM]	0.0%[11.4 µM]
COc1ccc(OC)c(C(c2nnnn2Cc2ccccc2)N2CCN(C)CC2)c1 (stereo not given)	?	-0.1%	?	0.1%	-3.3%	0.7%
CCN(CC)CCCn1c(-c2ccccc2)nc2c(N3CCOCC3)nc(C)nc21	15.4%	0.8%	24.9%	-0.1%	-2.4%	3.3%
c1ccc(N(c2ccccc2)c2nc(-n3ccnc3)nc(-n3ccnc3)n2)cc1	?	-2.9%	25.1µM*	-5.9%	4.5%	19.6%
CCOC(=O)[C@H](CCc1ccccc1)N[C@@H](C)C(=O)N1[C@H](C(=O)O)C[C@H]2CCC[C@@H]21	-2.5%[25.6 µM]	-4.2%[25.7 µM]	0.5%[25.6 µM]	-0.4%[25.7 µM]	-9.7%[25.7 µM]	19.1%[25.6 µM]
COc1ccc(O[C@H]2C=C[C@@H](c3ccccc3)O[C@H]2COC(=O)CC/C(C)=N\OC[C@@H](O)[C@H]2O[C@H]3OC(C)(C)O[C@H]3[C@@H]2O)cc1	-3.9%[11.4 µM]	-1.0%[11.5 µM]	2.4%[11.4 µM]	1.4%[11.5 µM]	5.3%[11.5 µM]	3.2%[11.4 µM]
CCCCn1c(=N)n(CC(O)COc2ccc(C)cc2)c2ccccc21 (stereo not given)	?	1.2%	15.8µM*	2.2%	-8.7%	-3.3%
Cc1cc(-c2nnco2)c(C)n1-c1ccccc1	?	0.4%	20µM*	-2.2%	-18.0%	-3.6%
COc1ccccc1C(=O)N1CCN(c2nc3cc(C)c(C)cc3cc2C#N)CC1	?	/	12.6µM*	?	14.4%	?
CCCn1c(-c2ccc(F)cc2)nc2c(NCCN3CCCC3)nc(C)nc21	?	1.7%	?	1.4%	21.9%	-18.6%
COc1ccc(CNc2cc(-c3ccccc3Cl)ncn2)c(OC)c1	?	-4.0%	20µM*	-10.9%	15.8µM*	-1.1%
C=CCn1c(SC(C)C(=O)NCc2ccc3c(c2)OCO3)nnc1C1CCCCC1 (stereo not given)	?	-1.0%	2.51µM*	-0.1%	9.5%	-4.4%
O=C1C=CC(=O)c2c(O)c(Cl)c(Cl)c(O)c21	/	2.7%	/	1.5%	?	1µM*
O=C(c1ccccc1)N1CCN(c2ccc(Cl)cc2)CC1	-14.9%	3.4%	7.4%	-2.1%	-9.0%	-6.4%
C=Cc1c(C)/c2[n-]/c1=C\c1[n-]c(c(CC)c1C)/C=c1\[n-]c3c(c1C)C(=O)C(C(=O)[O-])C=3c1[n-]c(c(C)c1CCC(=O)[O-])\C=2.[Cu].[Na+].[Na+] (stereo not given)	/	-12.0%	/	-18.3%	-29.2%	6.31µM*
O=C(NCc1ccccc1)N(Cc1nc2ccccc2c(=O)[nH]1)C1CCCC1	-0.9%	1.2%	3.0%	0.4%	-6.1%	1.2%
